Sfp PPTase inh – qHTS Assay for Inhibitors of Bacillus subtilis Sfp phosphopantetheinyl transferase (PPTase); Potency, µM, for inactives: largest response in the series, negative = inhibition, most hits filed as inhibitors; 4'-phosphopantetheinyl transferase ffp (Bacillus subtilis), Q9F4F7; Biochemical Sfp PPTase activity, qHTS; AID 1490, 2009; 3.5% of 310,000 active;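 note: the enzyme is Sfp with the accession as filed and its product quenches rhodamine fluorescence; 0% = enzyme reaction without inhibitor and -100% = no enzyme wells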
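Fluorescence-quenching assay with 15 nM Sfp, 5 uM rhodamine-CoA and 12.5 uM BHQ-2-labelled ybbR peptide in pH 7.6 Hepes/MgCl2 buffer. Enzyme was pre-incubated with compound for 15 min at room temperature. Rate was taken from the 30-min fluorescence change (525/598 nm).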
JMJD2A Tudor inh – qHTS Assay for Inhibitors of JMJD2A-Tudor Domain | Lysine-specific demethylase 4A (Homo sapiens), O75164 | AlphaScreen JMJD2A-Tudor / H3K4me3 peptide binding | Potency, µM (doses to about 114 µM), inactives show at the highest dose activity change, negative = inhibition, hits mostly inhibitors | 4.4% of 390,000 active | AID 504339, 2011; note: % is set by controls: 0 for no effect and ±100 for the full control effect; nearly all actives have a fitted effect of over 50% in size
HP1b binding inh – HTS for Inhibitors of HP1-beta Chromodomain Interactions with Methylated Histone Tails | 0.56% of 390,000 active | Potency, µM (highest dose often 114 µM), inactives show at the highest dose activity change, negative = inhibition, usual class: inhibitors | AlphaScreen HP1-beta / biotin-H3K9me3 peptide binding | AID 540317, 2011 | Chromobox protein homolog 1 (Homo sapiens), P83916; note: nearly all actives have a fitted effect of over 70% in size
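HP1-beta protein (50 nM final) preincubated 30 min at room temperature with biotinylated H3(1-18)K9me3 peptide (50 nM) in PBS pH 7.4, 0.01% Tween-20, then compound added for 30 min. AlphaScreen streptavidin donor/nickel chelate acceptor beads (10 ug/mL final), 30 min dark, luminescence read.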
G9a inh – qHTS Assay for Inhibitors of Histone Lysine Methyltransferase G9a; G9a H3K9 monomethylation, AlphaScreen, 2 h; Potency, µM (highest dose often 102 µM), for the others: top-dose activity, negative = inhibition, hits mostly inhibitors; 8.8% of 350,000 active; note: % is set by controls: 0 for no effect and ±100 for the full control effect; nearly all actives have a fitted effect of over 75% in size
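Readings reflect AlphaScreen signal from monomethyl-H3K9 antibody detection. HMT at 20 nM; substrate b-H3K9 500 nM; cofactor SAM 20 uM; 2 h RT reaction; compounds tested as titrations in qHTS with 15 min preincubation.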
TDP1 block – qHTS Assay for Inhibitors of Tyrosyl-DNA Phosphodiesterase (TDP1); 0.28% of 350,000 active; recombinant TDP1, AlphaScreen DNA substrate cleavage; Potency, µM (series often up to 130 µM), for inactives: at the highest dose activity change, negative = inhibition, hits mostly inhibitors; note: % is set by controls: 0 for no effect and ±100 for the full control effect; nearly all actives have a fitted effect of over 40% in size
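Recombinant E. coli-expressed Tdp1 (1 nM) preincubated with compound 15 min at RT, then 5'-biotin/3'-phosphotyrosine-FITC DNA substrate (15 nM) added for 5 min. AlphaScreen beads (10 ug/ml) added, 10 min RT; tyrosine-FITC cleavage read as signal loss.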
BAZ2B inh – qHTS Assay for Inhibitors of BAZ2B; Potency, µM (series often up to 114 µM), for the others: top-dose activity change, negative = inhibition, hits mostly inhibitors; AlphaScreen BAZ2B-H3K14Ac peptide displacement; 4.4% of 360,000 active; note: % is set by controls: 0 for no effect and ±100 for the full control effect; nearly all actives have a fitted effect of over 60% in size
Target sequence (Q9UIF8 whole entry, looked up): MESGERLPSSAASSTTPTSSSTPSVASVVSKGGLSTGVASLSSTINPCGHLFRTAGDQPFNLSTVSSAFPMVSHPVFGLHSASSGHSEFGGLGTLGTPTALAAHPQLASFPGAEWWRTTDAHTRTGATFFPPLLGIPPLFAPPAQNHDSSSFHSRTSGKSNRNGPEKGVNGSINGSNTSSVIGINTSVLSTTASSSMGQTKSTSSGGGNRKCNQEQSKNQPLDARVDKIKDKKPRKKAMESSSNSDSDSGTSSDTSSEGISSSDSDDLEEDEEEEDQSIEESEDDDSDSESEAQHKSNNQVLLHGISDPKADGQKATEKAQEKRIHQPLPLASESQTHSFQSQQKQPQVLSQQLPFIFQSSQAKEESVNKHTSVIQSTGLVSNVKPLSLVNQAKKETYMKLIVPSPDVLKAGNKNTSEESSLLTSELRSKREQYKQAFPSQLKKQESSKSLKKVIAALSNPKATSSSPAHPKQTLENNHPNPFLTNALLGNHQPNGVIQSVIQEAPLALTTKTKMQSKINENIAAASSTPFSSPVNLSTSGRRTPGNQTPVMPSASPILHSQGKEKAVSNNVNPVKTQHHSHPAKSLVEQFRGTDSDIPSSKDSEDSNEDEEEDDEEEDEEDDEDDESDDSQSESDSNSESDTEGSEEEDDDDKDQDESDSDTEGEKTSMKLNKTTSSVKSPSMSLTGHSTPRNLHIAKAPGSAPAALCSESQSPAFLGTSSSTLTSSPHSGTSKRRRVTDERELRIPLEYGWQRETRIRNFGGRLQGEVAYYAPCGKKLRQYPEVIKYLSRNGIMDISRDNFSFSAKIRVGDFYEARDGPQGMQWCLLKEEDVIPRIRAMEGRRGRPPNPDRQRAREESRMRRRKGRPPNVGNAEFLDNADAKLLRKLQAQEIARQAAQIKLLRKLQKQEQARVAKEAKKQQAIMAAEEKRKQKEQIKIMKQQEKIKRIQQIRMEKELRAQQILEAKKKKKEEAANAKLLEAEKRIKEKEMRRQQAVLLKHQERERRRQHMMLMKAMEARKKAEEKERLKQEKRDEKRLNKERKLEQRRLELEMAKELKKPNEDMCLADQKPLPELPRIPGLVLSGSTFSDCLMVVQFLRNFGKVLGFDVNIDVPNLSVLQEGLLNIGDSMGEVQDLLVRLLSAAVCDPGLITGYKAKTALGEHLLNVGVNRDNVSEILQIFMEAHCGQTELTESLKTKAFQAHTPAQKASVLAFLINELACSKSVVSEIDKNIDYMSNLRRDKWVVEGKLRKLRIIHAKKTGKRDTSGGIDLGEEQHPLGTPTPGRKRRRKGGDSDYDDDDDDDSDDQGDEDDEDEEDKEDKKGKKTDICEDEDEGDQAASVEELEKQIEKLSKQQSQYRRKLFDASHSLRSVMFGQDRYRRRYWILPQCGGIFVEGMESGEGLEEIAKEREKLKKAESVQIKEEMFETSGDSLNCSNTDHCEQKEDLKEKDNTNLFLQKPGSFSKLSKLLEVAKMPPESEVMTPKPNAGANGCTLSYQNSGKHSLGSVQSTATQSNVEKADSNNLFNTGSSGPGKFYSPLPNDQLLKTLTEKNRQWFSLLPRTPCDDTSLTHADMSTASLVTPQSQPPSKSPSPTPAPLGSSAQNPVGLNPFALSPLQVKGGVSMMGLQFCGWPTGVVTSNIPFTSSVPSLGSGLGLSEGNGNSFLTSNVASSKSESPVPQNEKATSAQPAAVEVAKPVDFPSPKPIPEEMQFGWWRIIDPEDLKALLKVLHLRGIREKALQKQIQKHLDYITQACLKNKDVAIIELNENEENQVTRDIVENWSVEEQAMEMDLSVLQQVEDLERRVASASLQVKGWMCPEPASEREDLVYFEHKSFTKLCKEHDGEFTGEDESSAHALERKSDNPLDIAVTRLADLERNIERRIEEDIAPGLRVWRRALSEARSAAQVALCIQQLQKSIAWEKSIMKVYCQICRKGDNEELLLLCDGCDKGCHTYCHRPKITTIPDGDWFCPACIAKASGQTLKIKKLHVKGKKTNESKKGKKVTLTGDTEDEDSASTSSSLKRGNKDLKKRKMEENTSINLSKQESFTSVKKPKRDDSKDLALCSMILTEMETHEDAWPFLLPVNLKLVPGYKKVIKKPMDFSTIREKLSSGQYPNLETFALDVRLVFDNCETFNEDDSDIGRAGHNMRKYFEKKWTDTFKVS
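Multi-concentration screen (max 110 uM) measuring displacement of acetylated histone H3 peptide from BAZ2B by AlphaScreen, using 50 nM protein, 50 nM peptide and 10 ug/mL streptavidin donor plus Ni-chelate acceptor beads.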
* marks the source's active call; other numbers are inactive results; ? = inconclusive; . = no result shown; ! = not active in a repeat; [ ] = remark or other dose. The list is not random: actives were taken first. Their share in the collection is about 12%. Calls come from the whole dose curve; as a rule, active = well fitted curve in the direction sought with a large enough effect; inconclusive = small, poorly fitted or top-dose-only effect, or another doubt; inactive = no such curve, though single readings can be large; an effect the other way counts as inactive or inconclusive. Potency is the fitted concentration of half-maximal effect.

SMILES | Sfp PPTase inh | JMJD2A Tudor inh | HP1b binding inh | G9a inh | TDP1 block | BAZ2B inh
CCCCN(CC)S(=O)(=O)c1ccc(C(=O)Nc2nnc(COC)o2)cc1 | 18.3% | 3.1%[11.4 µM] | -4.3% | -4.7% | 7.7% | ?
CCN1CCN(C(=O)c2ccccc2Nc2ccc(SC(F)F)cc2)CC1 | 10.5% | -23.6% | 22.5% | 50.1µM* | -2.6% | -28.0%
Cc1ccc(-n2c(CCC(=O)O)ccc2-c2cccs2)cc1C | 44.7µM* | ? | -3.5% | ? | 6.2% | ?
COc1ccc(/C=C/c2cc(OC)c(OC)cc2CC[N+](C)(C)C)cc1 | -15.3% | . | . | . | 3.1% | .
O=C(/C=C/c1ccco1)Nc1ccccc1C(=O)O | 17.8µM* | ? | -6.0% | 14.1µM* | 14.1µM* | -32.6%
COc1cc2ncc(S(=O)(=O)c3ccccc3)c(N3CCCC(C)C3)c2cc1OC (stereo not drawn) | -23.2% | -30.6% | 5.3% | ? | . | -13.1%
CN1C(=O)Cc2cc(S(=O)(=O)Nc3ccc(N4CCOCC4)cc3)ccc21 | 2.3% | -15.8% | 7.5% | 79.4µM* | 9.6% | -19.8%
CCN(CC(=O)Nc1ccc(NC(C)=O)cc1)C(=O)COc1ccccc1Cc1ccccc1 | 5.9% | -22.8% | 8.5% | 1.9% | 2.5% | -23.7%
CCc1ccc(-n2c(CCC(=O)O)ccc2-c2cccs2)cc1 | . | ? | ? | 10µM* | . | ?
Brc1ccc(OCCCN2CCOCC2)cc1 | -27.3% | 4.47µM* | ? | 28.2µM* | -5.1% | ?
Cc1ccc(S(=O)(=O)N(Cc2ccccc2)c2ccccc2C(=O)NCc2ccco2)cc1 | -10.9% | ? | 8.6% | 50.1µM* | 4.0% | ?
CNc1cccc2c1C(=O)c1ccccc1C2=O | 10.9% | 2.82µM* | 8.91µM* | 8.91µM* | 6.9% | 3.16µM*
CN(C(=O)COC(=O)C1COc2ccccc2O1)c1c(N)n(Cc2ccccc2)c(=O)[nH]c1=O (stereo not drawn) | . | -15.2% | 21.9% | 44.7µM* | -0.5% | -1.0%
O=C(COC(=O)c1cnc(Cl)c(Cl)c1)NC1CC1 | . | -1.4% | 23.0% | . | 0.5% | .
C=CCSc1nccc(-c2nn(-c3ccc(C)cc3)ccc2=O)n1 | -1.6% | -17.2% | 49.4% | 50.1µM* | 2.8% | -3.6%
COc1ccc2cc1Oc1ccc(cc1)C[C@H]1c3c(cc4c(c3Oc3cc5c(cc3OC)CCN(C)[C@@H]5C2)OCO4)CCN1C | 1.6% | 35.5µM* | ? | 11.2µM*! | 13.3% | -37.9%
Cc1cc(C)c(OCCCCCNCCO)c(C)c1 | -7.4% | -22.6% | 22.3% | 5.2% | 0.0% | 11.1%
CCOC(=O)C1CCCN(CCC(=O)Nc2ccccc2)C1 (stereo not drawn) | 21.6% | 5.4% | 48.0% | ? | -7.0% | -4.7%
CC(C)c1nnc(NC(=O)c2cccc(NC(=O)C(F)(F)F)c2)s1 | ? | -12.1% | -6.6% | 12.6µM* | 3.0% | -11.7%
COc1ccc(NC(=O)c2sc3nc(C)c(C(=O)Nc4ccc(C)cc4C)c(-c4cccs4)c3c2N)cc1 | . | -6.8% | 21.2% | -42.0%[59 µM] | 0.0% | -1.2%
CCCN(CCC)C(=O)c1ccc2c(=O)n(Cc3ccco3)c(=S)[nH]c2c1 | 12.6µM* | -36.0% | 0.8% | ? | 0.0% | -35.1%
C/C(CC(=O)Nc1ccc(N(C)C)cc1)=N\NC(=O)c1ccccc1O | 0.9% | 56.2µM* | -18.2% | 50.1µM* | . | 35.5µM*
Cc1ccc(C(=O)Nc2nnc(CC(=O)N/N=C/c3ccc(O)c(O)c3)s2)cc1 | -13.1% | ? | -24.0% | -31.4%[2.33 µM] | . | 79.4µM*
CC([NH2+][O-])C(C)(C)NO (stereo not drawn) | ? | 22.4µM* | ? | 17.8µM* | ? | ?
Cc1ccccc1-n1c(=S)[nH]c2nc3c(cc2c1=O)CCCC3 | 21.5% | -16.0% | 46.2% | 20.3% | 1.2% | -17.0%
C#CCOCCOCCOCCNc1nc(N2CCN(C(=O)[C@H](CCC(=O)O)n3cc(C(N)Cc4ccc(O)cc4)nn3)CC2)nc(N2CCN(C(=O)[C@H](Cc3ccc(O)cc3)n3cc(C(N)[C@H](C)CC)nn3)CC2)n1 (stereo partly drawn) | -14.8% | . | . | -25.9%[12.7 µM] | ? | 50.1µM*
CCOC(=O)N1CCN(c2cc(N(C)CCO)c([N+](=O)[O-])c3nonc23)CC1 | 4.2% | -10.0% | 27.1% | ? | -2.5% | -18.3%
